From PubChem BioAssay AID540276 (National Center for Advancing Translational Sciences (NCATS), 2011)
“And” between values parts separate entries of the source, which are not always exact repeats. Equal values may be shown once. Among all 300,000 compounds or so, about 5,400 (1.8%) were called active. About 28% were inconclusive and are not listed. Calls come from the whole dose curve; tested in HEK293 cells. What follows is part of a selection rich in actives, with near analogues and random picks from the rest. Where a structure was tested more than once in an assay, its records may differ in their call.

Experiment: qHTS for inhibitors of binding or entry into cells for Marburg Virus
Settings: Marburg virus pseudotyped entry inhibition, cell reporter; series mostly up to 37.8 µM; activity change, negative = inhibition: at the top concentration
% is set by controls: 0 for no effect and ±100 for the full control effect; potency is the fitted concentration of half-maximal effect.

Question: Which Potency does the source give for `CCS(=O)(=O)Nc1ccc(C2=NN(S(=O)(=O)c3ccc(F)cc3)C(c3ccco3)C2)cc1` (configuration not stated) here?
Answer: Its Potency is 18.3 µM (active).

Question: For `CC1CN(C(=O)c2cc(COc3c(F)cccc3F)on2)CCN1C` (configuration not stated), which “activity change, negative = inhibition” value is on record?
Answer: Its value is 29.3% (inactive).

Question: For `Cc1nc2ccc(C(=O)N/N=C/c3ccc(O)cc3)cc2[nH]1`, which “activity change, negative = inhibition” value is on record?
Answer: Its value is 6.82% [at 46.1 µM] (inactive).

Question: For `Cc1noc(/C=C/N(C)C)c1S(=O)(=O)N1CCCC(C(=O)Nc2cccc(F)c2)C1` (configuration not stated), which “activity change, negative = inhibition” value is on record?
Answer: Its value is -19.2% [at 46.1 µM] (inactive).

Question: For `Cc1nn(-c2ccccc2)c2c1[C@@H](c1ccc(F)cc1F)C(C#N)=C(N)O2`, which “activity change, negative = inhibition” value is on record?
Answer: The value was -0.0796% (inactive).

Question: With `Cn1c(Cc2cccc3ccccc23)nnc1SCC(=O)N1CCN(c2cccc(Cl)c2)CC1` as the compound, how does the Potency read?
Answer: Its Potency is 12.6 µM (active).

Question: Which “activity change, negative = inhibition” value does the source give for `O=C(NNS(=O)(=O)c1ccc([N+](=O)[O-])cc1)C1CCCCC1` here?
Answer: The value was 24.6% [at 46.1 µM] (inactive).

Question: For `CCN(CC(=O)Nc1ccc(OC)cc1)C(=O)c1ccc(Cl)c(S(=O)(=O)N2CCCC2)c1`, which “activity change, negative = inhibition” value is on record?
Answer: Its value is 1.55% (inactive).

Question: Which “activity change, negative = inhibition” value does the source give for `CC(=O)c1ccc(NC(=O)c2ccc3c(Cl)c4c(nc3c2)CCCC4)cc1` here?
Answer: Its value is 4.19% (inactive).

Question: For `CC(=O)NC1(c2ccc(F)cc2)CCN(C(=O)c2c(F)cccc2F)CC1`, which “activity change, negative = inhibition” value is on record?
Answer: Its value is 28% (inactive).

Question: For `Cc1cc(N/C=C\C(=O)c2cccc3ccccc23)no1`, which “activity change, negative = inhibition” value is on record?
Answer: The value was 2.44% (inactive).

Question: For `O=C(O)c1cc2c(cc1NC(=O)c1c(F)cccc1Cl)OCCCO2`, which “activity change, negative = inhibition” value is on record?
Answer: Its value is 2.18% [at 46.1 µM] (inactive).

Question: For `C[N+](C)(CCCCCC[N+](C)(C)CCCN1C(=O)c2cccc3cccc(c23)C1=O)CCCN1C(=O)c2cccc3cccc(c23)C1=O`, which Potency is on record?
Answer: The Potency was 5.01 µM (active).

Question: With `CCCN(CCc1ccccc1)C1CCc2c(O)cccc2C1` (configuration not stated) as the compound, how does the Potency read?
Answer: The Potency was 15.8 µM (active).

Question: For `CCOc1ccc(NC(=O)CN(C)C(=O)Cc2sc(C)nc2-c2ccc(F)cc2)cc1OCC`, which “activity change, negative = inhibition” value is on record?
Answer: The value was 1.92% (inactive).

Question: Which “activity change, negative = inhibition” value does the source give for `OC(COc1ccccc1)CN1CCN(c2cccc(Cl)c2)CC1` (configuration not stated) here?
Answer: Its value is 13.8% (inactive).

Question: With `Cc1c(C)n2c(SCC(=O)NC3CCCC3)nnc2[nH]c1=O` as the compound, how does the “activity change, negative = inhibition” value read?
Answer: The value was 22.3% [at 46.1 µM] (inactive).

Question: With `COc1ccc(N(CC(=O)NCc2ccc(F)cc2)C(=O)CCC(=O)Nc2nccs2)cc1` as the compound, how does the “activity change, negative = inhibition” value read?
Answer: Its value is -4.66% [at 46.1 µM] (inactive).

Question: With `COC(=O)CN(C(=S)Nc1ccc(Cl)cc1)C1CC(=O)N(c2ccc(OC)cc2)C1=O` (configuration not stated) as the compound, how does the “activity change, negative = inhibition” value read?
Answer: Its value is 13.8% (inactive).

Question: For `CN(CC(=O)NCc1cccnc1)S(=O)(=O)c1cc(Cl)ccc1Cl`, which “activity change, negative = inhibition” value is on record?
Answer: The value was -29.2% (inactive).

Question: Which “activity change, negative = inhibition” value does the source give for `O=C(N/N=C/c1ccc(O)c2ccccc12)c1cccnc1` here?
Answer: Its value is 16.1% [at 46.1 µM] (inactive).

Question: Which Potency does the source give for `CCN(CC)c1ccc(NC(=O)c2ccc(Cl)nc2)cc1` here?
Answer: The Potency was 7.08 µM (active).

Question: For `COc1ccc(/C=C/C(=O)Nc2ccc(C34CC5CC(CC(O)(C5)C3)C4)cc2)cc1OC`, which Potency is on record?
Answer: Its Potency is 6.51 µM (active).

Question: Which “activity change, negative = inhibition” value does the source give for `CCn1c(SCC(=O)Nc2ccc(Br)cc2)nc2sc3c(c2c1=O)CCN(C)C3` here?
Answer: The value was -2.58% [at 46.1 µM] (inactive).

Question: Which “activity change, negative = inhibition” value does the source give for `CC(=O)N1CCc2ccc(N)cc21` here?
Answer: Its value is -11.8% [at 46.1 µM] (inactive).

Question: Which “activity change, negative = inhibition” value does the source give for `O=C1CC(c2ccccc2)C(c2ccccc2)=NN1` (configuration not stated) here?
Answer: Its value is 0.609% [at 46.1 µM] (inactive).

Question: For `Cc1cccc(CN2CCC(n3nccc3NC(=O)c3ccccc3C)CC2)n1`, which “activity change, negative = inhibition” value is on record?
Answer: Its value is 5.62% (inactive).

Question: With `COc1ccc(/C=C/c2noc(-c3ccccc3OC(C)=O)n2)cc1` as the compound, how does the Potency read?
Answer: The Potency was 11.2 µM (active).

Question: For `CCOC(=O)C1=C(c2ccccc2)Nc2ncnn2C1c1ccc(Cl)cc1` (configuration not stated), which “activity change, negative = inhibition” value is on record?
Answer: The value was 4.14% [at 46.1 µM] (inactive).

Question: Which “activity change, negative = inhibition” value does the source give for `O=C(Oc1cccc(C(=S)N2CCOCC2)c1)c1cccc(Cl)c1` here?
Answer: The value was 5.5% (inactive).

Question: Which “activity change, negative = inhibition” value does the source give for `Oc1ccc(-n2nnnc2SCc2c(F)cccc2Cl)cc1` here?
Answer: Its value is -9.4% [at 46.1 µM] (inactive).

Question: With `Cc1ccc(Nc2nnc(SC(C)C(=O)NC3CC3)s2)cc1` (configuration not stated) as the compound, how does the Potency read?
Answer: The Potency was “inactive”.

Question: Which “activity change, negative = inhibition” value does the source give for `COc1ccccc1-n1c(=S)[nH]c2c(sc(=S)n2-c2ccc(C)cc2C)c1=O` here?
Answer: The value was -1.23% [at 46.1 µM] (inactive).

Question: With `C=CCOc1ccc(C(=O)Nc2ccccc2C(=O)N2CCCC2)cc1` as the compound, how does the “activity change, negative = inhibition” value read?
Answer: The value was -3.14% (inactive).

Question: With `Cc1cccc2[nH]c(CN(C)C(=O)C3CCC(=O)N(CCc4ccccc4)C3)nc12` (configuration not stated) as the compound, how does the “activity change, negative = inhibition” value read?
Answer: The value was 4.9% (inactive).

Question: For `COc1ccc(CC(=O)Nc2ccc3c(c2)CCC3)cc1S(=O)(=O)N1CCOCC1`, which “activity change, negative = inhibition” value is on record?
Answer: The value was -5.43% (inactive).

Question: For `Cc1cccc(NC(=O)C2CCN(C(=O)NC3CCCCC3)CC2)c1`, which “activity change, negative = inhibition” value is on record?
Answer: Its value is 6.86% [at 46.1 µM] (inactive).

Question: With `Clc1ccc2c(c1)C1=C(C(c3ccncc3)O2)C(c2ccc(Br)cc2)n2ncnc2N1` (configuration not stated) as the compound, how does the Potency read?
Answer: The Potency was 11.6 µM (active).

Question: For `COc1cccc(CNC(=O)c2ccc3c(Cl)c4c(nc3c2)CCCC4)c1`, which “activity change, negative = inhibition” value is on record?
Answer: Its value is -21.5% [at 46.1 µM] (inactive).

Question: Which “activity change, negative = inhibition” value does the source give for `Cc1cc(=O)oc2c(C)c(OC(C)C(=O)NC3CCN(Cc4ccccc4)CC3)ccc12` (configuration not stated) here?
Answer: The value was -7.42% [at 46.1 µM] (inactive).

Question: With `COc1ccc(C(=O)OCC(=O)N2CC(=O)Nc3ccccc32)cc1Br` as the compound, how does the “activity change, negative = inhibition” value read?
Answer: Its value is 1.2% (inactive).

Question: With `CCOc1cc(NC(=O)c2ccccn2)c(OCC)cc1NC(=O)c1ccc(OC)cc1` as the compound, how does the “activity change, negative = inhibition” value read?
Answer: The value was -24.5% [at 46.1 µM] (inactive).

Question: Which “activity change, negative = inhibition” value does the source give for `COc1ccccc1CC(=O)NCCc1c[nH]c2ccccc12` here?
Answer: The value was -23.9% [at 46.1 µM] (inactive).

Question: For `O=S(=O)(Nc1ccc2nc(N3CCOCC3)sc2c1)c1ccccc1`, which “activity change, negative = inhibition” value is on record?
Answer: Its value is -1.94% (inactive).

Question: With `CC1CCN(C(=O)C2CCN(S(=O)(=O)N3CCC4(CC3)OCCO4)CC2)CC1` as the compound, how does the “activity change, negative = inhibition” value read?
Answer: The value was 5.15% [at 46.1 µM] (inactive).

Question: Which Potency does the source give for `CC(=O)c1c(O)c(C)c(O)c(Cc2c(O)c3c(c(C(=O)/C=C/c4ccccc4)c2O)OC(C)(C)C=C3)c1O` here?
Answer: The Potency was “inactive and 3.16 µM (active)”.

Question: Which “activity change, negative = inhibition” value does the source give for `Cc1ccc2occ(/C=N/NC(=O)c3ccccc3C)c(=O)c2c1` here?
Answer: The value was 24.7% (inactive).

Question: With `CC12CCCCC1=CC(=O)CC2` (configuration not stated) as the compound, how does the “activity change, negative = inhibition” value read?
Answer: The value was 8.83% (inactive).

Question: With `CC(C)(C)c1ccc(C(=O)N2CCN(CCNC(=O)C(=O)Nc3ccc(F)cc3)CC2)cc1` as the compound, how does the “activity change, negative = inhibition” value read?
Answer: The value was -27.6% (inactive).

Question: Which “activity change, negative = inhibition” value does the source give for `COc1ccccc1NS(=O)(=O)c1ccc(C(=O)N2CCN(c3ccccc3O)CC2)cc1` here?
Answer: The value was -25.2% (inactive).

Question: For `O=C(CCCO)N/N=C/c1cc(Br)ccc1O`, which “activity change, negative = inhibition” value is on record?
Answer: Its value is -6.14% (inactive).

Question: With `O=C(NCCc1cccc(F)c1)C1CCCN(c2nc3ccccc3s2)C1` (configuration not stated) as the compound, how does the “activity change, negative = inhibition” value read?
Answer: The value was -29.4% [at 46.1 µM] (inactive).

Question: Which “activity change, negative = inhibition” value does the source give for `COc1cccc(-n2c(N)cc(=O)nc2SCC(=O)Nc2cc(C)on2)c1` here?
Answer: The value was 20.4% (inactive).

Question: With `COc1ccccc1C(=O)NCCC(=O)NC(C)CCc1ccccc1` (configuration not stated) as the compound, how does the “activity change, negative = inhibition” value read?
Answer: The value was 8.66% (inactive).

Question: With `Cc1cc(C)nc(N2CCC(C(=O)Nc3ccc4c(c3)OCCO4)CC2)n1` as the compound, how does the “activity change, negative = inhibition” value read?
Answer: Its value is -25.8% [at 46.1 µM] (inactive).

Question: With `Cc1ccc(C)c(NC(=O)C2CCCN2C(=O)OC(C)(C)C)c1` (configuration not stated) as the compound, how does the Potency read?
Answer: The Potency was “inactive”.

Question: For `O=C(OCCOc1ccccc1F)c1cc(S(=O)(=O)N2CCOCC2)ccc1F`, which “activity change, negative = inhibition” value is on record?
Answer: Its value is -2.85% [at 46.1 µM] (inactive).

Question: Which “activity change, negative = inhibition” value does the source give for `CN(CC(=O)NCCc1ccc(S(N)(=O)=O)cc1)CC(=O)Nc1ccc(F)c(F)c1F` here?
Answer: Its value is -0.907% [at 46.1 µM] (inactive).

Question: Which Potency does the source give for `COCCCNCCOCCOc1ccc(Cl)cc1Br` here?
Answer: Its Potency is 11.6 µM (active).

Question: For `Cn1c(Cl)cnc1[C@H]1CC(=O)c2cc(Cl)ccc2O1`, which Potency is on record?
Answer: The Potency was 10 µM (active).

Question: For `COc1ccc(Oc2c(Cl)cnn(-c3ccccc3)c2=O)cc1`, which Potency is on record?
Answer: The Potency was 10 µM (active).

Question: Which “activity change, negative = inhibition” value does the source give for `CCOC(=O)Cc1[nH]nc2c1[C@H](c1cc(OC)ccc1OC)C(C#N)=C(N)O2` here?
Answer: The value was 5.26% (inactive).

Question: Which “activity change, negative = inhibition” value does the source give for `COc1ccc(CCNC(=O)c2ccccc2OCc2ccccc2)cc1` here?
Answer: Its value is -30% (inactive).

Question: Which “activity change, negative = inhibition” value does the source give for `Cc1ccccc1CCNC(=O)C1CCC(=O)N(Cc2ccc(Cl)cc2)C1` (configuration not stated) here?
Answer: The value was 0.744% (inactive).

Question: With `CCCCCCC(O)(CCN1CCCCC1)c1ccccc1` (configuration not stated) as the compound, how does the Potency read?
Answer: The Potency was 12.6 µM (active).

Question: Which “activity change, negative = inhibition” value does the source give for `Cc1ccc(-c2cc(N)on2)cc1` here?
Answer: Its value is 6.12% (inactive).

Question: Which “activity change, negative = inhibition” value does the source give for `COc1ccc2nc(Nc3nc4cc5c(cc4s3)OCCO5)sc2c1` here?
Answer: The value was 6.42% (inactive).
